Compounds with a hit are over-represented: about 2.8% of the library has one in this group of screens.
LMP1 NFkB inh: EBV LMP1-driven NF-kappaB luciferase reporter inhibitors, primary screen, cell-based, luminescence, single point; hit rate 0.69% among 350,000; inhibition, % at 12.5 µM; LMP1-induced NF-kappaB luciferase reporter cells; in the data active means inhibition above about 41%;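 further: 0% = neutral control wells and 100% = reference inhibitor control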
PAX8 inh HTS: inhibitors of PAX8-driven TPO luciferase reporter, primary screen, RMG-I cells, single concentration; SteadyGlo, 24 h; inhibition, % at 12.6 µM; hit rate 1.2% among 360,000; AID 652154, 2013;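 active means mean replicate inhibition at least 60% with every replicate also reaching 60%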;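 further: luciferase light reporting Pax8 driven TPO promoter activity; plate controls were median of neutral control wells for no effect and mitoxantrone controls for full effect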
Peg3 promoter: Peg3 promoter-driven luciferase inhibitors, primary screen, cell-based, HeLa, luciferase luminescence. HeLa PEG-Prom luciferase reporter, overnight. inhibition, % at 20 µM. hit rate 1.7% among 360,000. AID 588405, 2011;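 active means inhibition of at least 50% at 20 µM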
MITF TRPM1 inh: inhibitors of MITF-dependent TRPM1 promoter reporter, primary screen, cell-based, SK-MEL-5, single point, luciferase | hit rate 0.83% among 330,000 | SK-MEL-5 TRPM1 promoter luciferase, 24 h | inhibition, % at 12.5 µM;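 active means mean inhibition across replicates of 60% or more, whatever share of single replicates reaches that level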
HIF-2a inh: HIF-2a reporter inhibitors, primary screen, luminescence, 786-0 RCC cells; 786-0 RCC cells HIF-2a reporter, luciferase luminescence, overnight; inhibition, % at 18.8 µM; hit rate 0.72% among 360,000; AID 624352, 2012;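 active means inhibition of the luminescence signal of 40% or more relative to plate controls, in a single-dose primary screen at 18.75 µM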
Shn3 3UTR inh: reduction of Shn3 3'UTR firefly luciferase signal, primary screen, Schnurri-3 inhibitor project, cell-based, Clone20 osteoblasts, set 2; AID 588674, 2011; inhibition, % at 12.5 µM; Clone20 osteoblast Shn3 3'UTR firefly luciferase, 24 h; hit rate 0.52% among 360,000;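 active means mean inhibition of at least 75% with every replicate also reaching 75%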;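 further: 0% = median of neutral control wells and 100% = pilot-screen positive control compound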
Active calls of the source: *; ? = inconclusive; / = no result given.

SMILES	LMP1 NFkB inh	PAX8 inh HTS	Peg3 promoter	MITF TRPM1 inh	HIF-2a inh	Shn3 3UTR inh
C[C@H](CO)N1C[C@H](C)[C@H](CN(C)CC2CCCCC2)OCCCC[C@H](C)Oc2ccc(NC(=O)Nc3ccc(C(F)(F)F)cc3)cc2C1=O	/	68.3*	/	/	/	/
C#CCOCCOCCOCCNc1nc(N2CCN(C(=O)CCCCCCCCCCNC(=O)Cn3cc(CCCCCN)nn3)CC2)nc(N2CCN(C(=O)CCCCCCCCCCNC(=O)[C@@H](CCSC)n3cc(CCO)nn3)CC2)n1	5.3	/	77.0*	34.6	-11.4	5.0
C[C@@H]1CN([C@@H](C)CO)C(=O)Cc2cc(NC(=O)Nc3ccccc3)ccc2O[C@@H]1CN(C)S(=O)(=O)c1ccc(Cl)cc1	/	43.4	/	/	/	/
O=C1ON=C(c2ccccc2)/C1=C/c1ccc(O)c(O)c1	5.4	-4.6	20.3	16.8	41.1*	-15.5
COc1ccc(CCNc2cc(N3CCN(C(=O)c4ccccc4F)CC3)ccc2[N+](=O)[O-])cc1OC	20.9	/	44.9	83.3*	-8.6	88.4*
COc1ccc(NC(=O)Nc2ccc3c(c2)C(=O)N([C@@H](C)CO)C[C@@H](C)[C@@H](CN(C)C(=O)Nc2ccccc2)OCCCC[C@H](C)O3)cc1	/	-6.1	/	/	/	/
NC(CCc1ccccc1)c1csc(NC(=O)Nc2cccc(Cl)c2)n1 (stereo not given)	/	-5.4	89.0*	/	14.3	-2.2
Cc1ccc(S(=O)(=O)N[C@@H]2CC[C@H](CCNC(=O)c3ccccc3F)O[C@@H]2CO)cc1	/	13.4	/	/	/	/
Cc1nn(Cc2ccc(Cl)cc2)c(C)c1NC(=O)CSc1nc2c(c(C(F)(F)F)n1)CCc1ccccc1-2	14.4	/	14.5	2.5	-0.2	-5.4
C=CC[C@]12CC=CC(=O)[C@@]1(O)O[C@H](c1ccc(OC)c(OC)c1)[C@H]2C	-2.3	/	23.7	62.3*	37.5	-6.6
CCC(=O)Nc1ccc2c(c1)C(=O)N(C)[C@H]1CC[C@@H](CC(=O)NCCOC)O[C@H]1CO2	/	0.1	/	/	/	/
CCCn1c(C)cc(C(=O)COC(=O)c2ccc(Cl)c(S(=O)(=O)N3CCCC3)c2)c1C	-6.8	/	-94.1	-11.1	-125.7	-14.6
O=C(Nc1ccc(N2CCOCC2)cc1)c1ccc([N+](=O)[O-])o1	-53.3	55.7	102.4*	52.7	31.4	55.3
CCOc1ccc(-c2cc(C(=O)NCCCn3ccnc3)c3cc(Br)ccc3n2)cc1	-8.7	0.0	106.0*	?	7.1	-4.2
O=[N+]([O-])c1cccc(C=NNc2ccc3ccccc3n2)c1O	11.6	-94.4	17.8	79.0*	-70.0	72.3
C[C@H](CO)N1C[C@H](C)[C@@H](CN(C)C(=O)Nc2ccc(C(F)(F)F)cc2)OCCCC[C@H](C)Oc2ccc(NS(=O)(=O)c3ccccc3)cc2C1=O	/	-10.5	/	/	/	/
CCN(CC)S(=O)(=O)c1ccc(OC(C)C)c(NC(=O)c2c3c(nc4ccccc24)CCN(Cc2ccccc2)C3)c1	16.1	9.6	54.6*	16.8	15.0	35.6
C=CCNC(=O)[C@H]1[C@@H]2C(=O)O[C@@H](c3ccccc3)[C@@H](c3ccccc3)N2[C@@H](c2ccc(O)cc2)[C@]12C(=O)N(C(=O)OCCOC)c1ccc(C#CCC(C(=O)OC)C(=O)OC)cc12	/	-0.8	/	/	/	/
Cc1ccc(S(=O)(=O)Nc2ccc3c(c2)CC(=O)N([C@H](C)CO)C[C@H](C)[C@H](CN(C)S(=O)(=O)c2c(C)noc2C)O3)cc1	/	5.2	/	/	/	/
Cn1c(=O)c(Nc2ccc(O)cc2)c2c3c(cccc31)C(=O)c1ccccc1-2	10.0	83.1*	36.6	20.6	36.3	5.9
O=C(Nc1nc(-c2cc(Cl)sc2Cl)cs1)c1ccc(Br)s1	43.6*	-1.5	1.3	-0.4	-53.0	-0.8
Cc1ccc(-c2nn3c(C)nnc3s2)cc1NC(=O)c1ccc(-c2ccc(Cl)cc2Cl)o1	0.2	/	103.3*	100.3*	-1.1	58.0
Cc1ccccc1OCC(O)Cn1c(=N)n(Cc2ccccc2)c2ccccc21 (stereo not given)	-3.9	43.3	110.4*	17.7	9.9	87.2*
NC(=O)c1ccsc1NC(=O)CCS(=O)(=O)c1ccccc1	6.3	32.6	-6.7	6.6	-8.1	3.2
CCOC(=O)NCc1ccccc1	84.2*	/	1.7	3.8	6.5	-15.3
SMILES	LMP1 NFkB inh	PAX8 inh HTS	Peg3 promoter	MITF TRPM1 inh	HIF-2a inh	Shn3 3UTR inh
COc1ccc(OCCn2c(=N)n(CCO)c3ccccc32)cc1	4.8	/	9.9	5.7	3.6	15.8
O=C(C[C@@H]1C[C@H]2c3cc(NC(=O)Nc4ccc(C(F)(F)F)cc4)ccc3O[C@H]2[C@@H](CO)O1)NCC1CC1	/	-3.7	/	/	/	/
C[C@@H]1CCCCO[C@@H](CN(C)S(=O)(=O)c2ccc(Cl)cc2)[C@H](C)CN([C@@H](C)CO)C(=O)c2cc(NS(=O)(=O)c3ccc(Cl)cc3)ccc2O1	/	77.7*	/	/	/	/
O=C(C[C@@H]1CC[C@@H](NC(=O)Cc2ccccn2)[C@H](CO)O1)NCCc1ccncc1	/	-14.6	/	/	/	/
Cc1noc(C)c1S(=O)(=O)Nc1ccc2c(c1)C(=O)N([C@@H](C)CO)C[C@@H](C)[C@H](CN(C)C(=O)Nc1ccc(C(F)(F)F)cc1)OCCCC[C@@H](C)O2	/	66.4*	/	/	/	/
C[C@@H]1CN([C@H](C)CO)C(=O)c2cc(C3=CCCCC3)cnc2O[C@@H]1CN(C)C(=O)c1ccccc1	/	5.6	/	/	/	/
CN1CCN(C2=C(NS(=O)(=O)c3ccccc3)C(=O)c3ccccc3C2=O)CC1	-12.1	/	10.8	78.0*	-6.0	4.6
CCC(=O)Nc1ccc(Nc2nc(C)c([N+](=O)[O-])c(Nc3ccc(NC(=O)CC)cc3)n2)cc1	3.6	37.5	52.7*	11.7	8.9	23.7
CC(=O)c1ccc(OCC(=O)N(CCC2=CCCCC2)c2c(N)n(Cc3ccccc3)c(=O)[nH]c2=O)cc1	-2.4	25.6	32.5	15.4	-1.1	9.9
Cc1noc(C)c1S(=O)(=O)N(C)C[C@@H]1OCCCC[C@@H](C)Oc2ccc(NS(=O)(=O)c3ccc(Cl)cc3)cc2C(=O)N([C@H](C)CO)C[C@@H]1C	/	-5.5	/	/	/	/
C[C@@H]1CCCCO[C@@H](CN(C)C(=O)c2ccccc2)[C@@H](C)CN([C@H](C)CO)C(=O)c2cc(NC(=O)Nc3ccc(C(F)(F)F)cc3)ccc2O1	/	14.9	/	/	/	/
COc1cc(C(=O)N(C(C)C)C2CCCCC2)cc(OC)c1OC	-3.9	12.6	7.4	/	3.8	4.0
Cc1noc(C)c1S(=O)(=O)N(C)C[C@H]1OCCCC[C@@H](C)Oc2ccc(NS(=O)(=O)c3ccc(Cl)cc3)cc2C(=O)N([C@@H](C)CO)C[C@@H]1C	/	88.3*	/	/	/	/
C#CCOCCOCCOCCNc1nc(N2CCN(C(=O)CCCCCCCCCCNC(=O)[C@H](CO)n3cc(CCCSC)nn3)CC2)nc(N2CCN(C(=O)CCCCCCCCCCNC(=O)[C@H](CCCCN)n3cc(CCO)nn3)CC2)n1	4.0	15.8	14.6	7.0	-2.2	-14.9
Cc1ccc(NC(=S)N(CCCN2CCCC2)Cc2cccn2Cc2ccc(Cl)cc2)cc1Cl	0.6	-21.4	98.1*	-3.5	-14.5	60.8
S=C(NCCCc1cnc[nH]1)NCCCN(Cc1ccc(Cl)cc1)c1ccc(Br)cn1	/	7.5	93.6*	/	-11.4	29.5
C[C@H]1CN([C@@H](C)CO)C(=O)Cc2cc(NC(=O)c3ccncc3)ccc2O[C@H]1CN(C)Cc1ccc(C(=O)Nc2ccccc2N)cc1	/	-4.1	/	/	/	/

Screens from PubChem.
